Measured values as given in PMC11006913.
Where a chain is given by its changes, count along the chain named.

How the values were obtained:
Experiment in all cases: PBM; 200 nM protein, PBS
Conditions in all cases: dsDNA, one strand shown
ALX3 [1] = biological target: ALX3 (Homo sapiens, UniProt O95076 139-225, N203Q)
PAX4 = biological target: T1, PAX4 (Homo sapiens, UniProt O43316 9-242, F177V)
T1 sequence: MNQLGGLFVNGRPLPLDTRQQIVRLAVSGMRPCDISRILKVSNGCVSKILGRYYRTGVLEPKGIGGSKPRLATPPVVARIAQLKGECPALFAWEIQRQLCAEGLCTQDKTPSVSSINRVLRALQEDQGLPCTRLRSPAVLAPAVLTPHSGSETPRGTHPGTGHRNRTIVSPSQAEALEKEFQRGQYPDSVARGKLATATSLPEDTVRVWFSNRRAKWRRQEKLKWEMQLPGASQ

ALX3 [2] = biological target: ALX3 (Homo sapiens, UniProt O95076 139-225, N203S)
ALX3 [3] = biological target: ALX3 (Homo sapiens, UniProt O95076 139-225)
ALX3 [4] = biological target: ALX3 (Homo sapiens, UniProt O95076 139-225, L168Q)
ALX3 [5] = biological target: ALX3 (Homo sapiens, UniProt O95076 139-225, L168V)
NKX2-6 [6] = biological target: T2, NKX2-6 (Homo sapiens, UniProt A6NCS4 118-204)
T2 sequence: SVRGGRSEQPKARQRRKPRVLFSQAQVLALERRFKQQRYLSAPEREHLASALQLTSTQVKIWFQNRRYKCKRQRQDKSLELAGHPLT

NKX2-6 [7] = biological target: T3, NKX2-6 (Homo sapiens, UniProt A6NCS4 118-204, F151L)
T3 sequence: T2 sequence with F34L

HOXD13 [8] = biological target: HOXD13 (Homo sapiens, UniProt P35453 263-343, T313R)
HOXD13 [9] = biological target: HOXD13 (Homo sapiens, UniProt P35453 263-343)
HOXD13 [10] = biological target: HOXD13 (Homo sapiens, UniProt P35453 263-343, T313A)
HOXC9 = HOXC9 (Homo sapiens, UniProt P31274 178-260, R222W)
VAX1 [11] = biological target: VAX1 (Homo sapiens, UniProt Q5SQQ9 86-172)
VAX1 [12] = biological target: VAX1 (Homo sapiens, UniProt Q5SQQ9 86-172, T142I)
VAX1 [13] = biological target: VAX1 (Homo sapiens, UniProt Q5SQQ9 86-172, K157R)
Sequence of VAX1 (Homo sapiens, UniProt Q5SQQ9 86-172, K157R) (Q5SQQ9 86-172 K157R): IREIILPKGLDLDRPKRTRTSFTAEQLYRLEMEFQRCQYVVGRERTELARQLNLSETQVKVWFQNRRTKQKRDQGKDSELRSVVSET

Sequence of ALX3 (Homo sapiens, UniProt O95076 139-225, L168V) (O95076 139-225 L168V): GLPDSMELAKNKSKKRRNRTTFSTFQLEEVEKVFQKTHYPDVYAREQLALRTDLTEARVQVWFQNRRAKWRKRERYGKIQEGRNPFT
Sequence of ALX3 (Homo sapiens, UniProt O95076 139-225) (O95076 139-225): as the sequence (O95076 139-225 L168V) above, with V30L counted along it
Sequence of ALX3 (Homo sapiens, UniProt O95076 139-225, N203S) (O95076 139-225 N203S): as the sequence (O95076 139-225 L168V) above, with V30L, N65S counted along it
Sequence of ALX3 (Homo sapiens, UniProt O95076 139-225, L168Q) (O95076 139-225 L168Q): as the sequence (O95076 139-225 L168V) above, with V30Q counted along it
Sequence of ALX3 (Homo sapiens, UniProt O95076 139-225, N203Q) (O95076 139-225 N203Q): as the sequence (O95076 139-225 L168V) above, with V30L, N65Q counted along it
Sequence of VAX1 (Homo sapiens, UniProt Q5SQQ9 86-172, T142I) (Q5SQQ9 86-172 T142I): as the sequence (Q5SQQ9 86-172 K157R) above, with T57I, R72K counted along it
Sequence of HOXC9 (P31274 178-260 R222W): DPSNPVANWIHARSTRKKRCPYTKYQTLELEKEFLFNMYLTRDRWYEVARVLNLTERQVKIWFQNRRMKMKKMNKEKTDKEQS
Sequence of VAX1 (Homo sapiens, UniProt Q5SQQ9 86-172) (Q5SQQ9 86-172): as the sequence (Q5SQQ9 86-172 K157R) above, with R72K counted along it
Sequence of HOXD13 (Homo sapiens, UniProt P35453 263-343) (P35453 263-343): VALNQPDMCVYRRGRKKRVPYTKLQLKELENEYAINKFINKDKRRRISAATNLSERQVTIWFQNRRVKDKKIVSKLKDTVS
Sequence of HOXD13 (Homo sapiens, UniProt P35453 263-343, T313A) (P35453 263-343 T313A): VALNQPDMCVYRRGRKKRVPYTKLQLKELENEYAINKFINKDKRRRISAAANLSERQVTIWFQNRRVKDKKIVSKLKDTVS
Sequence of HOXD13 (Homo sapiens, UniProt P35453 263-343, T313R) (P35453 263-343 T313R): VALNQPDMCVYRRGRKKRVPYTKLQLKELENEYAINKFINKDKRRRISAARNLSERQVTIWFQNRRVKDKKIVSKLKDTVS

Question: With ATAATATA as the sequence, how does the binding signal (ALX3 [1]) read?
Answer: 8.66 upbm affinity estimate (log intensity, higher = more binding, comparable within an allelic series)

Question: And the binding signal (PAX4)?
Answer: 10.7 upbm affinity estimate (log intensity, higher = more binding, comparable within an allelic series)

Question: And the binding signal (ALX3 [2])?
Answer: 8.76 upbm affinity estimate (log intensity, higher = more binding, comparable within an allelic series)

Question: With AGAGGGGG as the sequence, how does the binding signal (ALX3 [1]) read?
Answer: 7.63 upbm affinity estimate (log intensity, higher = more binding, comparable within an allelic series)

Question: What about the binding signal (ALX3 [3]) of the same sequence?
Answer: 7.93 upbm affinity estimate (log intensity, higher = more binding, comparable within an allelic series)

Question: What about the binding signal (ALX3 [4]) of the same sequence?
Answer: 7.69 upbm affinity estimate (log intensity, higher = more binding, comparable within an allelic series)

Question: And the binding signal (ALX3 [5])?
Answer: 7.67 upbm affinity estimate (log intensity, higher = more binding, comparable within an allelic series)

Question: And the binding signal (ALX3 [2])?
Answer: 7.59 upbm affinity estimate (log intensity, higher = more binding, comparable within an allelic series)

Question: For AATTGTCC, which binding signal (ALX3 [1]) is on record?
Answer: 8.15 upbm affinity estimate (log intensity, higher = more binding, comparable within an allelic series)

Question: What about the binding signal (NKX2-6 [6]) of the same sequence?
Answer: 11.4 upbm affinity estimate (log intensity, higher = more binding, comparable within an allelic series)

Question: What about the binding signal (ALX3 [3]) of the same sequence?
Answer: 10.1 upbm affinity estimate (log intensity, higher = more binding, comparable within an allelic series)

Question: What about the binding signal (NKX2-6 [7]) of the same sequence?
Answer: 9.84 upbm affinity estimate (log intensity, higher = more binding, comparable within an allelic series)

Question: What about the binding signal (ALX3 [2]) of the same sequence?
Answer: 8.23 upbm affinity estimate (log intensity, higher = more binding, comparable within an allelic series)

Question: What does the source list for TATTAAAA?
Answer: binding signal (ALX3 [1]): 8.56 upbm affinity estimate (log intensity, higher = more binding, comparable within an allelic series); binding signal (HOXD13 [8]): 10.8 upbm affinity estimate (log intensity, higher = more binding, comparable within an allelic series); binding signal (HOXD13 [9]): 11.8 upbm affinity estimate (log intensity, higher = more binding, comparable within an allelic series); binding signal (HOXD13 [10]): 11.8 upbm affinity estimate (log intensity, higher = more binding, comparable within an allelic series); binding signal (HOXC9): 11.1 upbm affinity estimate (log intensity, higher = more binding, comparable within an allelic series)

Question: ACCCGGGT was tested. Which binding signal (ALX3 [1]) did it give?
Answer: 7.83 upbm affinity estimate (log intensity, higher = more binding, comparable within an allelic series)

Question: What about the binding signal (ALX3 [3]) of the same sequence?
Answer: 8.06 upbm affinity estimate (log intensity, higher = more binding, comparable within an allelic series)

Question: And the binding signal (ALX3 [4])?
Answer: 8.02 upbm affinity estimate (log intensity, higher = more binding, comparable within an allelic series)

Question: What about the binding signal (ALX3 [5]) of the same sequence?
Answer: 7.92 upbm affinity estimate (log intensity, higher = more binding, comparable within an allelic series)

Question: And the binding signal (ALX3 [2])?
Answer: 7.9 upbm affinity estimate (log intensity, higher = more binding, comparable within an allelic series)

Question: ATTTACGG was tested. Which binding signal (ALX3 [1]) did it give?
Answer: 8.3 upbm affinity estimate (log intensity, higher = more binding, comparable within an allelic series)

Question: What about the binding signal (ALX3 [3]) of the same sequence?
Answer: 10.1 upbm affinity estimate (log intensity, higher = more binding, comparable within an allelic series)

Question: What does the source list for GGATGGCC?
Answer: binding signal (ALX3 [1]): 7.66 upbm affinity estimate (log intensity, higher = more binding, comparable within an allelic series); binding signal (ALX3 [3]): 7.74 upbm affinity estimate (log intensity, higher = more binding, comparable within an allelic series); binding signal (ALX3 [4]): 7.73 upbm affinity estimate (log intensity, higher = more binding, comparable within an allelic series); binding signal (ALX3 [5]): 7.67 upbm affinity estimate (log intensity, higher = more binding, comparable within an allelic series); binding signal (ALX3 [2]): 7.67 upbm affinity estimate (log intensity, higher = more binding, comparable within an allelic series)

Question: For GACATAAC, which binding signal (ALX3 [1]) is on record?
Answer: 8.29 upbm affinity estimate (log intensity, higher = more binding, comparable within an allelic series)

Question: And the binding signal (ALX3 [3])?
Answer: 9.44 upbm affinity estimate (log intensity, higher = more binding, comparable within an allelic series)

Question: Which results are given for CCGCGGAC?
Answer: binding signal (ALX3 [1]): 7.74 upbm affinity estimate (log intensity, higher = more binding, comparable within an allelic series); binding signal (ALX3 [3]): 7.45 upbm affinity estimate (log intensity, higher = more binding, comparable within an allelic series); binding signal (ALX3 [4]): 7.7 upbm affinity estimate (log intensity, higher = more binding, comparable within an allelic series); binding signal (ALX3 [5]): 7.67 upbm affinity estimate (log intensity, higher = more binding, comparable within an allelic series); binding signal (ALX3 [2]): 7.75 upbm affinity estimate (log intensity, higher = more binding, comparable within an allelic series)

Question: AATATTAT was tested. Which binding signal (ALX3 [1]) did it give?
Answer: 8.61 upbm affinity estimate (log intensity, higher = more binding, comparable within an allelic series)

Question: What about the binding signal (PAX4) of the same sequence?
Answer: 10.7 upbm affinity estimate (log intensity, higher = more binding, comparable within an allelic series)

Question: What about the binding signal (ALX3 [2]) of the same sequence?
Answer: 8.71 upbm affinity estimate (log intensity, higher = more binding, comparable within an allelic series)

Question: For GCTCTGCC, which binding signal (ALX3 [1]) is on record?
Answer: 7.7 upbm affinity estimate (log intensity, higher = more binding, comparable within an allelic series)

Question: And the binding signal (ALX3 [3])?
Answer: 7.55 upbm affinity estimate (log intensity, higher = more binding, comparable within an allelic series)

Question: What about the binding signal (VAX1 [11]) of the same sequence?
Answer: 7.01 upbm affinity estimate (log intensity, higher = more binding, comparable within an allelic series)

Question: What about the binding signal (ALX3 [4]) of the same sequence?
Answer: 7.72 upbm affinity estimate (log intensity, higher = more binding, comparable within an allelic series)

Question: What about the binding signal (ALX3 [5]) of the same sequence?
Answer: 7.75 upbm affinity estimate (log intensity, higher = more binding, comparable within an allelic series)

Question: And the binding signal (VAX1 [12])?
Answer: 7.19 upbm affinity estimate (log intensity, higher = more binding, comparable within an allelic series)

Question: And the binding signal (ALX3 [2])?
Answer: 7.71 upbm affinity estimate (log intensity, higher = more binding, comparable within an allelic series)

Question: And the binding signal (VAX1 [13])?
Answer: 7.08 upbm affinity estimate (log intensity, higher = more binding, comparable within an allelic series)

Question: Which results are given for CCCCCCAA?
Answer: binding signal (ALX3 [1]): 7.79 upbm affinity estimate (log intensity, higher = more binding, comparable within an allelic series); binding signal (ALX3 [3]): 7.79 upbm affinity estimate (log intensity, higher = more binding, comparable within an allelic series); binding signal (ALX3 [4]): 7.64 upbm affinity estimate (log intensity, higher = more binding, comparable within an allelic series); binding signal (ALX3 [5]): 7.7 upbm affinity estimate (log intensity, higher = more binding, comparable within an allelic series); binding signal (ALX3 [2]): 7.81 upbm affinity estimate (log intensity, higher = more binding, comparable within an allelic series)
